Results filed as inconclusive are left out. Active and inactive are the calls of the source. The calls were made as follows, unless noted: active = hit-call score of the fitted dose curve at least 0.9, where 1 is the maximum; inactive = score below 0.9.
Assays:
[1] = ATG_TGFb_CIS: Attagene CIS-FACTORIAL HepG2 Assay for human Transforming Growth Factor (TGF) (AID 2282967); details: HepG2 Attagene CIS TGFb reporter, mRNA transcription; actives raise or lower the signal
In short: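 Readout: fluorescently labeled reporter cDNA fragments resolved by capillary electrophoresis after RT-PCR. Transfected HepG2 cells dosed for 24 h; endogenous TF activity at TGFB1-linked cis element; gain or loss fitted relative to DMSO.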

[2] = molecular target: Nuclear receptor subfamily 1 group I member 3 (Homo sapiens) (UniProt Q14994); assay: ATG_CAR_TRANS: Attagene TRANS-FACTORIAL HepG2 Assay for human Constitutive Androstane Receptor (CAR) (AID 2282969; active = hit-call score of the fitted dose curve at least 0.9, where 1 is the maximum;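 also: activators raise reporter mRNA above DMSO so AC50 marks induction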); details: HepG2 Attagene TRANS-FACTORIAL CAR reporter
In short: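 HepG2 cells transiently transfected with multiplexed GAL4-UAS reporter units expressing chimeric NR-Gal4 proteins; compound exposure 24 h. Reporter mRNA measured by RT-PCR, 6-FAM labelling, HpaI digestion and capillary electrophoresis; gain-of-signal fitted against DMSO baseline.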

[3] = molecular target: X-box-binding protein 1 (Homo sapiens) (UniProt P17861); assay: ATG_Xbp1_CIS: Attagene CIS-FACTORIAL HepG2 Assay for human X-box Binding Protein 1 (XBP1) (AID 2282972); details: HepG2 XBP1 cis-element reporter, Attagene multiplex; actives raise or lower the signal
In short: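 HepG2 cells transiently transfected with multiple cis-element reporter units report endogenous TF activity; 24 h exposure, then reporter mRNA measured by RT-PCR, 6-FAM labelling, HpaI digestion and capillary electrophoresis. Bidirectional fitting versus DMSO.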

[4] = ATG_M_19_TRANS: Attagene TRANS-FACTORIAL HepG2 Assay for M19 Transcription Factor (Internal Marker) (AID 2282974; active = hit-call score of the fitted dose curve at least 0.9, where 1 is the maximum); details: HepG2 Attagene TRANS-FACTORIAL M19 internal marker reporter
In short: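 24 h chemical exposure of transiently transfected HepG2 (MRTU library). RNA → oligo(dT) RT → PCR → 6-FAM labelling → HpaI cut → CE fluorescence. Positive-direction fit vs DMSO baseline; background internal-marker readout.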

[5] = molecular target: Estrogen-related receptor gamma (Homo sapiens) (UniProt P62508); assay: ATG_ERRg_TRANS: Attagene TRANS-FACTORIAL HepG2 Assay for human Estrogen-Related Receptor gamma (ERRg) (AID 2282977; active = hit-call score of the fitted dose curve at least 0.9, where 1 is the maximum;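 also: hits increase reporter signal over DMSO so potencies reflect activators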); details: HepG2 Attagene TRANS reporter, ERRg transactivation
In short: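 HepG2 cells transiently transfected with multiplexed GAL4-UAS reporter units driven by chimeric NR-Gal4 proteins; 24 h exposure. Reporter mRNA quantified by RT-PCR, fluorescent labelling, HpaI digestion and capillary electrophoresis; gain of signal vs DMSO.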

[6] = molecular target: Bile acid receptor (Homo sapiens) (UniProt Q96RI1); assay: ATG_FXR_TRANS: Attagene TRANS-FACTORIAL HepG2 Assay for Farnesoid X Receptor (FXR) (AID 2282979; active = hit-call score of the fitted dose curve at least 0.9, where 1 is the maximum;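 also: hits raise reporter mRNA above DMSO so AC50 marks FXR activation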); details: HepG2 Attagene TRANS FXR-GAL4 reporter transcription
In short: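 Transient transfection of HepG2 with multiplexed GAL4-UAS reporter units; exogenous FXR-GAL4 chimera. Dose 24 h → TriZol RNA → oligo(dT) RT → PCR, 6-FAM primer extension, HpaI cut → CE. Gain vs DMSO.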

[7] = molecular target: Oxysterols receptor LXR-beta (Homo sapiens) (UniProt P55055); assay: ATG_LXRb_TRANS: Attagene TRANS-FACTORIAL HepG2 Assay for human Liver X Receptor beta (LXRb) (AID 2282981; active = hit-call score of the fitted dose curve at least 0.9, where 1 is the maximum); details: HepG2 Attagene TRANS GAL4-LXRb reporter, mRNA
In short: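 In this TRANS format, exogenous chimeric NR-Gal4 protein activity, not endogenous factors, drives reporter expression in transfected human HepG2 cells. Exposure lasted 24 h; reporter mRNA was read by fluorescent capillary electrophoresis.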

[8] = ATG_M_32_TRANS: Attagene TRANS-FACTORIAL HepG2 Assay for M32 Transcription Factor (Internal Marker) (AID 2282984; active = hit-call score of the fitted dose curve at least 0.9, where 1 is the maximum;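 also: transcript level of a background control reporter unit measured by RT-PCR and capillary electrophoresis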); details: HepG2 Attagene TRANS M32 internal marker reporter
In short: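 Human hepatoma HepG2, transient MRTU transfection, 24 h treatment. RNA → RT-PCR → fluorescent primer extension → HpaI digest (2 h, 37 C) → CE. Positive-direction fit vs DMSO.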

[9] = molecular target: Nuclear receptor subfamily 4 group A member 2 (Homo sapiens) (UniProt P43354); assay: ATG_NURR1_TRANS: Attagene TRANS-FACTORIAL HepG2 Assay for human Nuclear Receptor Related Protein 1 (NURR1) (AID 2282985; active = hit-call score of the fitted dose curve at least 0.9, where 1 is the maximum); details: HepG2 Attagene TRANS reporter, mRNA readout
In short: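 After 24 h chemical dosing, total RNA from transiently transfected HepG2 cells was reverse-transcribed and reporter cDNA PCR-amplified, FAM-labelled and analysed by capillary electrophoresis. Activity fitted in positive direction, DMSO as negative control.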

[10] = molecular target: Transcriptional activator Myb (Homo sapiens) (UniProt P10242); assay: ATG_Myb_CIS: Attagene CIS-FACTORIAL HepG2 Assay for human Myeloblastosis (Myb) Proto-Oncogene Transcription Factor (AID 2282986); details: HepG2 Attagene CIS-FACTORIAL Myb reporter transcription; actives raise or lower the signal
In short: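 HepG2, transient MRTU transfection (cis-element promoters, endogenous TF activity), 24 h compound exposure. Readout: reporter mRNA via RT-PCR, 6-FAM labeling, HpaI digest, capillary electrophoresis. Gain/loss fit vs DMSO.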

[11] = molecular target: Nuclear respiratory factor 1 (Homo sapiens) (UniProt Q16656); assay: ATG_NRF1_CIS: Attagene CIS-FACTORIAL HepG2 Assay for human Nuclear Respiratory Factor 1 (NRF1) Orphan Gene (AID 2282987); details: HepG2 NRF1 cis-element reporter, Attagene multiplex; actives raise or lower the signal
In short: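 Endogenous NRF1-driven reporter transcription measured in transiently transfected human HepG2 liver cells. Readout: reporter mRNA by RT-PCR and capillary electrophoresis with fluorescence detection, 24 h post-dosing. Gain or loss of signal fitted relative to DMSO baseline.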

[12] = ATG_NFI_CIS: Attagene CIS-FACTORIAL HepG2 Assay for human Nuclear Factor I (NFI) (AID 2282989); details: HepG2 cis-regulatory reporter, NFI response element transcription; actives raise or lower the signal
In short: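 Read-out: reporter mRNA via RT-PCR plus capillary electrophoresis with fluorescence detection. Transiently transfected HepG2 (endogenous TF activity on cis promoters), 24 h compound exposure; gain or loss of signal fitted against DMSO.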

[13] = molecular target: Myc proto-oncogene protein (Homo sapiens) (UniProt P01106); assay: ATG_Myc_CIS: Attagene CIS-FACTORIAL HepG2 Assay for human Myelocytomatosis (Myc) Proto-Oncogene Transcription Factor (AID 2282990); details: HepG2, Attagene cis-reporter transcription factor activity; actives raise or lower the signal
In short: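 HepG2 cells transiently transfected with multiple cis-promoter-driven reporter transcription units, so endogenous TF activity is read. After 24 h compound exposure, reporter mRNA was quantified by RT-PCR, 6-FAM labelling, HpaI digestion and capillary electrophoresis; bidirectional fit versus DMSO.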

[14] = molecular target: Glucocorticoid receptor (Homo sapiens) (UniProt P04150); assay: ATG_GR_TRANS: Attagene TRANS-FACTORIAL HepG2 Assay for human Glucocorticoid Receptor (GR) (AID 2282978; active = hit-call score of the fitted dose curve at least 0.9, where 1 is the maximum;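 also: activators score as hits since higher reporter transcript over DMSO is fitted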); details: HepG2 Attagene TRANS GR reporter, mRNA transcription
In short: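 Transient MRTU transfection of HepG2 (GAL4-UAS reporters, exogenous NR-GAL4 chimeras), 24 h dosing. Readout: reporter transcript via RT-PCR + capillary electrophoresis fluorescence. Positive direction vs DMSO baseline.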

[15] = molecular target: Oxysterols receptor LXR-alpha (Homo sapiens) (UniProt Q13133); assay: ATG_LXRa_TRANS: Attagene TRANS-FACTORIAL HepG2 Assay for human Liver X Receptor alpha (LXRa) (AID 2282980; active = hit-call score of the fitted dose curve at least 0.9, where 1 is the maximum); details: HepG2 Attagene TRANS reporter, LXRa transactivation
In short: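 Transfect HepG2 with GAL4-UAS multiplex reporter constructs (TRANS format, chimeric receptor-GAL4); treat 24 h; extract RNA, reverse-transcribe, PCR-amplify, FAM-label, HpaI-digest; resolve fragments by capillary electrophoresis. Upward response vs DMSO.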

[16] = ATG_M_06_TRANS: Attagene TRANS-FACTORIAL HepG2 Assay for M06 Transcription Factor (Internal Marker) (AID 2282983; active = hit-call score of the fitted dose curve at least 0.9, where 1 is the maximum); details: HepG2 Attagene TRANS M06 internal marker reporter
In short: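 Transfect HepG2 with MRTUs → dose compounds 24 h → isolate RNA, oligo(dT) RT → PCR with reporter primers → 6-FAM primer extension → HpaI digest → CE fragment analysis. Positive direction vs DMSO.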

[17] = molecular target: Hepatocyte nuclear factor 4-alpha (Homo sapiens) (UniProt P41235); assay: ATG_HNF4a_TRANS: Attagene TRANS-FACTORIAL HepG2 Assay for human Hepatocyte Nuclear Factor 4 alpha (HNF4a) (AID 2282982; active = hit-call score of the fitted dose curve at least 0.9, where 1 is the maximum); details: HepG2 HNF4a transactivation reporter, mRNA readout
In short: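 Cells used were human HepG2, transiently carrying GAL4-UAS reporter units read out against exogenous NR-GAL4 chimeras. Reporter transcript levels after 24 h dosing were quantified by fluorescent RT-PCR and capillary electrophoresis.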

Measured: outcome

Sequence of Nuclear receptor subfamily 4 group A member 2 (Homo sapiens) (P43354 whole entry, looked up): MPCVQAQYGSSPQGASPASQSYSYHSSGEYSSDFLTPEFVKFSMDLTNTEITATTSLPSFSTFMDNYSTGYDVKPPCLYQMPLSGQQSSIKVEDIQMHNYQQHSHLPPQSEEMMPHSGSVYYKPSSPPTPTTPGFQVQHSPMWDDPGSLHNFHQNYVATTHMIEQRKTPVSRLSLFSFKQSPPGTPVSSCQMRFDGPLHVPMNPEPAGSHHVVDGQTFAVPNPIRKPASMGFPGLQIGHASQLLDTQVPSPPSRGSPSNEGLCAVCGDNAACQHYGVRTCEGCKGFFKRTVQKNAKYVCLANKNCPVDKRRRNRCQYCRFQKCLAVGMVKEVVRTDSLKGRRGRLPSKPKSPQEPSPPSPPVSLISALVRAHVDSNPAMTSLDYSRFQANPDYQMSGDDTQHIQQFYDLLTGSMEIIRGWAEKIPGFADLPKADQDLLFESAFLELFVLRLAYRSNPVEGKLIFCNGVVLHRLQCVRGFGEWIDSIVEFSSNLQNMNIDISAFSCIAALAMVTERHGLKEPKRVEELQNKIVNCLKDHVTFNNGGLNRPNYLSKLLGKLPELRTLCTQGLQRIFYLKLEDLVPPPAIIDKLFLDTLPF
Sequence of Myc proto-oncogene protein (Homo sapiens) (P01106 whole entry, looked up): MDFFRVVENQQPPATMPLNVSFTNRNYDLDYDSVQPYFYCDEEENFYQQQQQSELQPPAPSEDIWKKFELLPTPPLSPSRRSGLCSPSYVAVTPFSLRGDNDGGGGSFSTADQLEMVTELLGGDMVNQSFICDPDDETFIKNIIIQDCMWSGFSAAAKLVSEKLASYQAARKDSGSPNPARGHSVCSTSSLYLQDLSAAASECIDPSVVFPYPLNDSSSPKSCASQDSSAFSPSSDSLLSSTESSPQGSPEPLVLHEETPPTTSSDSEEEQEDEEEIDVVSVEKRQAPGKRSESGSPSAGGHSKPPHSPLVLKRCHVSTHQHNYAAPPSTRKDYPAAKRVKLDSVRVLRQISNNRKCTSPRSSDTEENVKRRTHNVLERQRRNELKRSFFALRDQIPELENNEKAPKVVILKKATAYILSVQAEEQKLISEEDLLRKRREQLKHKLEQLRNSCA
Sequence of Nuclear receptor subfamily 1 group I member 3 (Homo sapiens) (Q14994 whole entry, looked up, the tested form may be a part): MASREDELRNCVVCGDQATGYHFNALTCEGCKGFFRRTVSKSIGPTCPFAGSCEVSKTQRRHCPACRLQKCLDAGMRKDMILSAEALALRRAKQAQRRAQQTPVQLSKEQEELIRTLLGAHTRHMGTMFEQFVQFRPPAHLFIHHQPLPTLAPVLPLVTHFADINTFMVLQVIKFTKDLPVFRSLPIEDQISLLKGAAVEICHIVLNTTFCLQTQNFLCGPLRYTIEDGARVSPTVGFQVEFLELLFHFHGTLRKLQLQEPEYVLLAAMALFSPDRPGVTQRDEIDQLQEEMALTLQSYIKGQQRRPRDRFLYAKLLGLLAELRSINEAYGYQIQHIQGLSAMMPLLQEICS
Sequence of Nuclear respiratory factor 1 (Homo sapiens) (Q16656 whole entry, looked up): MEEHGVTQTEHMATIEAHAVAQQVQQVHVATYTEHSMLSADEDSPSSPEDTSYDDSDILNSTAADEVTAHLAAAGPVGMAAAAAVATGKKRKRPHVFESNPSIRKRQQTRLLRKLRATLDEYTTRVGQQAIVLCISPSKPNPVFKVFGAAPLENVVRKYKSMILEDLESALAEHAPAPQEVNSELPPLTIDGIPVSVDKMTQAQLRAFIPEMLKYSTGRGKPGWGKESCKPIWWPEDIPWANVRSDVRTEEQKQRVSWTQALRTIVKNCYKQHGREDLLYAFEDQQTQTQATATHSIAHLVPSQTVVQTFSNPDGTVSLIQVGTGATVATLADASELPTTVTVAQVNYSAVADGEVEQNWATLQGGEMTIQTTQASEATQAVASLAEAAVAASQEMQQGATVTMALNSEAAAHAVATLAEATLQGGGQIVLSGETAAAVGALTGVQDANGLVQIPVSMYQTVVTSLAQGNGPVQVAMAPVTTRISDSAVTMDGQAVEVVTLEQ
Sequence of Transcriptional activator Myb (Homo sapiens) (P10242 whole entry, looked up): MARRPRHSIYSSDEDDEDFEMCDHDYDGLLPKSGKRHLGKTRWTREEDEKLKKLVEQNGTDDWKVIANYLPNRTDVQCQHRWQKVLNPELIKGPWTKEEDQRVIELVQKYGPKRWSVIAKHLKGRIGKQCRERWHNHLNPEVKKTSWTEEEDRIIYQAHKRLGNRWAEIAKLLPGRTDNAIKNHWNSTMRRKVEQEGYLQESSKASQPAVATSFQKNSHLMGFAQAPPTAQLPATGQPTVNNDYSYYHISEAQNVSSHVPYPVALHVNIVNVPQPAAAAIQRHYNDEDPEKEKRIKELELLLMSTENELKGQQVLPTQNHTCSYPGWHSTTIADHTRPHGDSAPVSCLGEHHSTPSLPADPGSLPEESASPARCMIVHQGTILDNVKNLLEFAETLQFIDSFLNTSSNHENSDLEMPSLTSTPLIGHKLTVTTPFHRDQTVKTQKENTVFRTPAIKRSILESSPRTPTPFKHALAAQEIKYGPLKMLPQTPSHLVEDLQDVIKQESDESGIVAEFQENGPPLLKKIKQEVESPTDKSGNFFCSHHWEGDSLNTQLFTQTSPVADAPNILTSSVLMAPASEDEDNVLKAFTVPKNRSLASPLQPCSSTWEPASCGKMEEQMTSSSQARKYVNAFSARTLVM
Sequence of Oxysterols receptor LXR-alpha (Homo sapiens) (Q13133 whole entry, looked up, the tested form may be a part): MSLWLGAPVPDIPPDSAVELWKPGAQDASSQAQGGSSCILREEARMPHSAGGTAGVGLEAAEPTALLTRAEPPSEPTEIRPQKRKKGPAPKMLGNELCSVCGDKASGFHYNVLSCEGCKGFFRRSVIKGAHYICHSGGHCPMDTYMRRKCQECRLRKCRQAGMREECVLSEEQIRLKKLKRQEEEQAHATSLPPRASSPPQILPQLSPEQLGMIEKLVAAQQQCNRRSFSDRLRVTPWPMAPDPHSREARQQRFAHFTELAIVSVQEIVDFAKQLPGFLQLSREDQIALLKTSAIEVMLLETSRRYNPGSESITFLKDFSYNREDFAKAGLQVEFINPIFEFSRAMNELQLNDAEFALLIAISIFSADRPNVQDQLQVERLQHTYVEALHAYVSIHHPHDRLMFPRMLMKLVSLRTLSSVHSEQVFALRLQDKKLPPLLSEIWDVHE
Sequence of Glucocorticoid receptor (Homo sapiens) (P04150 whole entry, looked up, the tested form may be a part): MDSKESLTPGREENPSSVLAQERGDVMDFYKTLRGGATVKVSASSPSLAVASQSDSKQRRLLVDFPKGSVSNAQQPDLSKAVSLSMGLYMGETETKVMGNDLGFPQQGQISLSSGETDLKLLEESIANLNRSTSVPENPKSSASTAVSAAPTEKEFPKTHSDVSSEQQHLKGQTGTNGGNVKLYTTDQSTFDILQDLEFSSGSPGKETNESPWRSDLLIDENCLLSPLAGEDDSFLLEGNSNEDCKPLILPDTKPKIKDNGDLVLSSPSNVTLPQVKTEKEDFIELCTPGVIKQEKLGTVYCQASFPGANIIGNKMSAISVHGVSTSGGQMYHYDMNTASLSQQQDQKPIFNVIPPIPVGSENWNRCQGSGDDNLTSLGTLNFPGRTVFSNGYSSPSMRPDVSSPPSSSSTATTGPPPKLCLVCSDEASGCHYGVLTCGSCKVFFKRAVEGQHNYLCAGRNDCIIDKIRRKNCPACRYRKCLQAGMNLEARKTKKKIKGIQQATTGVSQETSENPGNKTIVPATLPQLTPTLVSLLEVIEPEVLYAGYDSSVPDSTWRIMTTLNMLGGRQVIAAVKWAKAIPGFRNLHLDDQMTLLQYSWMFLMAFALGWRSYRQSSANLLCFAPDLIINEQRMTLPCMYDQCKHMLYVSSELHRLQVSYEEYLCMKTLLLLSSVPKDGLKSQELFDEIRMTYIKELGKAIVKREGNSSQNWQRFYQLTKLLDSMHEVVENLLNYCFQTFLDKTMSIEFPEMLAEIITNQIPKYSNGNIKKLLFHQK
Sequence of X-box-binding protein 1 (Homo sapiens) (P17861 whole entry, looked up): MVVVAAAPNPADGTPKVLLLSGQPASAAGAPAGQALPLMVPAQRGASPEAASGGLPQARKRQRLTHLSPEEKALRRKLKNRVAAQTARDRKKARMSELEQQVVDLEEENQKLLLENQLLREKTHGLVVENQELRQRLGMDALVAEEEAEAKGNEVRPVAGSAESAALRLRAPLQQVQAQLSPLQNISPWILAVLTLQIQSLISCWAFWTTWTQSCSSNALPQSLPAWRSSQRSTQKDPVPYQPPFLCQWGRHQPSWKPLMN
Sequence of Bile acid receptor (Homo sapiens) (Q96RI1 whole entry, looked up, the tested form may be a part): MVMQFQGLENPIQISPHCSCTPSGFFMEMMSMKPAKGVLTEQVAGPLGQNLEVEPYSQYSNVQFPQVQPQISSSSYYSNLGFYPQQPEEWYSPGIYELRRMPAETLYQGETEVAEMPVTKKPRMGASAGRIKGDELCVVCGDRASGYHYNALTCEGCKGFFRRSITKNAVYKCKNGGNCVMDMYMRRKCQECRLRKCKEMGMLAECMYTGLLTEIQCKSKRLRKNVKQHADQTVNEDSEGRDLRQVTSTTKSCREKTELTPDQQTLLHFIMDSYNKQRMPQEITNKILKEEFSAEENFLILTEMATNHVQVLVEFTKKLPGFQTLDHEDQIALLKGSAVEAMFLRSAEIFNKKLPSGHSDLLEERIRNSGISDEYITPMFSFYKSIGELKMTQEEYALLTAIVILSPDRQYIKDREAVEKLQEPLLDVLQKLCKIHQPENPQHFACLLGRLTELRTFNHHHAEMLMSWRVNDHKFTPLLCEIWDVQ
Sequence of Oxysterols receptor LXR-beta (Homo sapiens) (P55055 whole entry, looked up, the tested form may be a part): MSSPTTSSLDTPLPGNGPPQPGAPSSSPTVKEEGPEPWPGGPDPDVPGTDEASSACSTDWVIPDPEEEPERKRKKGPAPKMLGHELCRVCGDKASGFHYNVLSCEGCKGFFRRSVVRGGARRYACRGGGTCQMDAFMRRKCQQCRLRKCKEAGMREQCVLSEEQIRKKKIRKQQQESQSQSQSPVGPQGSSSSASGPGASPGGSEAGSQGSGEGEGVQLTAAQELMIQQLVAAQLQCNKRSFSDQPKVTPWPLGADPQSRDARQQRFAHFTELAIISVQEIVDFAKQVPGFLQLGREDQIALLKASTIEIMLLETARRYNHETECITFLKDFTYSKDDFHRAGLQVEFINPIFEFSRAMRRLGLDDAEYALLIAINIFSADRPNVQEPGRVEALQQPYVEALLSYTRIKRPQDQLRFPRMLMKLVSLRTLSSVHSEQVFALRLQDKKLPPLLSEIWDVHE

CC(=O)OC1CC(C)OC(C)O1 (stereo unspecified)
not listed: [14] | [15] | [16] | [17]
inactive: all other assays above

O=C1O[C@H]([C@H](O)CO)C(O)=C1O
not listed: [2] | [5] | [6] | [7] | [15] | [16] | [17]
inactive: all other assays above

Cn1cnc2c1c(=O)[nH]c(=O)n2C
not listed: [2] | [4] | [5] | [7] | [8] | [17]
inactive: all other assays above

CC(C)c1cccc(C(C)C)c1
inactive: [1] | [3] | [4] | [17] | [10] | [11] | [12] | [13]

C#CC(O)C(CC)CCCC (stereo unspecified)
not listed: [5] | [6] | [7] | [16] | [17]
inactive: all other assays above

CC(C)(O)c1ccc(CNC(=O)c2cccnc2Oc2ccc(F)cc2)cc1
not listed: [5] | [6] | [9] | [16] | [17]
inactive: all other assays above

From PubChem BioAssay (EPA / NIEHS)
